Measurements reported in PubChem BioAssay AID1159580 (chemical genetic matrix, 2015).
Several values for one entry are separate records, joined by “and”; a condition that tells them apart may be missing. Equal values may be shown once. Among all 5,500 compounds or so, about 2,000 (36%) were called active. Inconclusive results (about 18%) are left out. No stated cut-off is given here; in the data, active means normalized growth mostly below about 0.91 (no sharp cut-off); inconclusive means no clear call, values can overlap the other calls; inactive means mostly above about 0.92. The list shows a part of the results.

Assay: chemical genetic growth profiling, strain panel (AID 1159580);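 further: tested at 20 µM; growth read once vehicle control cultures reached saturation at 30 °C; 1 = growth at the plate median or of vehicle wells; lower values mean less growth of the strain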
Settings: S. cerevisiae deletion strains, growth OD

Measured: normalized growth

NC12CC3CC(CC(C3)C1)C2
inactive: locus YAL021C, strain ccr4, hits give low values 0.977 | locus YAL026C, strain drs2, hits give low values 0.996 | locus YAL030W, strain snc1, hits give low values 1.01 | locus YAL040C, strain CLN3, hits give low values 0.968 | locus YBL061C, strain skt5, hits give low values 1.01 | locus YBR009C, strain hhf1, hits give low values 0.99 | locus YBR021W, strain FUR4, hits give low values 0.992 | locus YBR023C, strain chs3, hits give low values 1.01 | locus YBR171W, strain sec66, hits give low values 1.01 | locus YBR229C, strain ROT2, hits give low values 1 | locus YBR231C, strain swc5, hits give low values 1.03 | locus YBR279W, strain paf1, hits give low values 0.994 | locus YCL011C, strain gbp2, hits give low values 0.985 | locus YCL016C, strain dcc1, hits give low values 0.977 | locus YCL029C, strain bik1, hits give low values 1.02 | locus YCL061C, strain MRC1 (second series), hits give low values 0.991 | locus YCL061C, strain MRC1, hits give low values 1.04 | locus YCL069W, strain vba3, hits give low values 1.01 | locus YCR088W, strain abp1, hits give low values 1.01 | locus YDL005C, strain med2, hits give low values 0.987 | locus YDL035C, strain GPR1, hits give low values 1.01 | locus YDL040C, strain nat1, hits give low values 1 | locus YDL074C, strain BRE1, hits give low values 1.02 | locus YDL101C, strain DUN1, hits give low values 1.02 | locus YDL134C, strain PPH21, hits give low values 1 | locus YDL185W, strain tfp1, hits give low values 1.02 | locus YDL192W, strain arf1, hits give low values 1.03 | locus YDR001C, strain nth1, hits give low values 0.995 | locus YDR069C, strain doa4, hits give low values 1.01 | locus YDR101C, strain arx1, hits give low values 1.03 | locus YDR137W, strain rgp1, hits give low values 1.03 | locus YDR150W, strain NUM1, hits give low values 0.992 | locus YDR159W, strain sac3, hits give low values 0.989 | locus YDR162C, strain NBP2, hits give low values 1.02 | locus YDR195W, strain ref2 1 | locus YDR297W, strain sur2, hits give low values 1.01 | locus YDR318W, strain mcm21, hits give low values 1.02 | locus YDR334W, strain swr1, hits give low values 0.994 | locus YDR335W, strain msn5, hits give low values 1.01 | locus YDR363W, strain ESC2, hits give low values 1.04 | locus YDR388W, hits give low values 1.02 | locus YDR392W, strain spt3, hits give low values 0.96 | locus YDR502C, strain sam2, hits give low values 1.01 | locus YEL003W, strain gim4, hits give low values 1.03 | locus YEL037C, strain rad23, hits give low values 0.995 | locus YEL061C, strain CIN8 (second series), hits give low values 0.998 | locus YEL061C, strain CIN8, hits give low values 1.01 | locus YER002W, strain NOP16, hits give low values 0.993 | locus YER015W, strain faa2, hits give low values 1.01 | locus YER016W, strain bim1, hits give low values 0.996 | locus YER110C, hits give low values 1.03 | locus YER111C, strain swi4, hits give low values 0.998 | locus YER155C, strain BEM2 (second series), hits give low values 1.05 | locus YER155C, strain BEM2, hits give low values 0.998 | locus YER167W, strain BCK2, hits give low values 1 | locus YFR010W, strain ubp6, hits give low values 1.01 | locus YGL078C, strain dbp3, hits give low values 1.02 | locus YGL086W, strain mad1, hits give low values 1.01 | locus YGL167C, strain pmr1, hits give low values 1 | locus YGL173C, strain kem1, hits give low values 1.03 | locus YGL227W, strain vid30, hits give low values 1 | locus YGL240W, strain doc1, hits give low values 1.04 | locus YGL248W, strain PDE1, hits give low values 1.03 | locus YGL253W, strain hxk2, hits give low values 0.98 | locus YGR078C, strain PAC10, hits give low values 0.999 | locus YGR135W, strain pre9, hits give low values 1.01 | locus YGR229C, strain SMI1, hits give low values 1.01 | locus YGR252W, strain gcn5, hits give low values 1.03 | locus YHR013C, strain ard1, hits give low values 1 | locus YHR027C, strain rpn1, hits give low values 0.996 | locus YHR030C, strain SLT2, hits give low values 1 | locus YHR079C, strain IRE1 (second series), hits give low values 1.03 | locus YHR079C, strain IRE1, hits give low values 1.02 | locus YHR094C, strain hxt1, hits give low values 1.01 | locus YHR129C, strain ARP1, hits give low values 1.01 | locus YHR142W, strain chs7, hits give low values 0.995 | locus YHR200W, strain rpn10, hits give low values 1.02 | locus YIL066C, strain RNR3, hits give low values 1.02 | locus YIL073C, strain SPO22, hits give low values 1.11 | locus YIL125W, strain kgd1, hits give low values 1.02 | locus YIR030C, strain dcg1, hits give low values 1.02 | locus YJL092W, strain hpr5, hits give low values 1.01 | locus YJL095W, strain BCK1 (second series), hits give low values 1.01 | locus YJL095W, strain BCK1, hits give low values 1.02 and 1.03 | locus YJL115W, strain asf1, hits give low values 0.999 | locus YJL129C, strain trk1, hits give low values 1.01 | locus YJL134W, strain LCB3, hits give low values 1.01 | locus YJL154C, strain vps35, hits give low values 0.998 | locus YJL164C, strain tpk1, hits give low values 0.98 | locus YJL166W, strain qcr8, hits give low values 1.04 | locus YJL168C, strain set2, hits give low values 1.02 | locus YJL187C, strain SWE1 (second series), hits give low values 1.03 | locus YJL187C, strain SWE1, hits give low values 1.01 | locus YJR043C, strain POL32, hits give low values 0.986 | locus YJR066W, strain TOR1, hits give low values 0.988 | locus YJR075W, strain HOC1, hits give low values 1.02 | locus YKL009W, strain mrt4, hits give low values 1.02 | locus YKL068W, hits give low values 1.01 | locus YKL085W, strain MDH1 (second series), hits give low values 1.01 | locus YKL085W, strain MDH1, hits give low values 1.01 | locus YKL160W, strain elf1, hits give low values 1.02 | locus YKR001C, strain vps1, hits give low values 1.01 | locus YKR026C, strain gcn3, hits give low values 1 | locus YKR091W, strain srl3, hits give low values 1 | locus YLL001W, strain dnm1, hits give low values 1.02 | locus YLL026W, hits give low values 1.01 | locus YLL041C, strain sdh2, hits give low values 0.993 | locus YLR027C, strain aat2, hits give low values 1.01 | locus YLR039C, strain RIC1, hits give low values 1.04 | locus YLR058C, strain SHM2, hits give low values 1.02 | locus YLR102C, strain apc9, hits give low values 1.02 | locus YLR113W, strain HOG1, hits give low values 1.04 | locus YLR221C, strain rsa3, hits give low values 0.986 | locus YLR258W, strain gsy2, hits give low values 0.993 | locus YLR262C, strain YPT6 (second series), hits give low values 1.03 | locus YLR262C, strain YPT6, hits give low values 1.07 | locus YLR268W, strain sec22, hits give low values 1.02 | locus YLR320W, strain mms22, hits give low values 0.977 | locus YLR330W, strain CHS5, hits give low values 1.01 | locus YLR342W, strain FKS1 (second series), hits give low values 0.997 | locus YLR342W, strain FKS1, hits give low values 1.03 | locus YLR357W, strain rsc2, hits give low values 0.993 | locus YLR370C, strain arc18, hits give low values 1 | locus YLR371W, strain rom2, hits give low values 1.02 | locus YLR384C, strain iki3, hits give low values 0.998 | locus YLR418C, strain cdc73, hits give low values 1.04 | locus YML016C, strain PPZ1, hits give low values 1.01 | locus YML032C, strain rad52, hits give low values 1.01 | locus YML120C, strain ndi1, hits give low values 1.03 | locus YML124C, strain tub3, hits give low values 1.02 | locus YMR058W, strain fet3, hits give low values 1.01 | locus YMR078C, strain ctf18, hits give low values 1.04 | locus YMR125W, strain sto1, hits give low values 0.999 | locus YMR129W, hits give low values 1 | locus YMR205C, strain PFK2, hits give low values 1.01 | locus YMR223W, strain ubp8, hits give low values 1.02 | locus YMR231W, strain pep5, hits give low values 0.999 | locus YMR307W, strain GAS1, hits give low values 0.933 | locus YNL067W, strain RPL9B, hits give low values 1.03 | locus YNL071W, strain lat1, hits give low values 0.989 | locus YNL128W, strain TEP1, hits give low values 0.983 | locus YNL153C, strain GIM3, hits give low values 1 | locus YNL175C, strain NOP13, hits give low values 0.996 | locus YNL183C, strain NPR1, hits give low values 0.972 | locus YNL197C, strain WHI3, hits give low values 0.978 | locus YNL209W, strain ssb2, hits give low values 0.989 | locus YNL224C, strain SQS1, hits give low values 1.01 | locus YNL233W, strain BNI4, hits give low values 1.02 | locus YNL248C, strain rpa49, hits give low values 0.994 | locus YNL250W, strain rad50, hits give low values 1.04 | locus YNL271C, strain bni1, hits give low values 1.03 | locus YNL298W, strain CLA4, hits give low values 1.02 | locus YNL307C, strain MCK1, hits give low values 1.03 | locus YNL322C, strain KRE1 (second series), hits give low values 0.999 | locus YNL322C, strain KRE1, hits give low values 1 | locus YNR049C, strain mso1, hits give low values 1 | locus YNR052C, strain pop2, hits give low values 1.02 | locus YOL006C, strain TOP1, hits give low values 1.1 | locus YOL012C, strain htz1 1.89 | locus YOL147C, strain pex11, hits give low values 1.03 | locus YOR001W, strain rrp6, hits give low values 1.05 | locus YOR061W, strain CKA2, hits give low values 1.02 | locus YOR069W, strain VPS5, hits give low values 1.01 | locus YOR070C, strain gyp1, hits give low values 0.99 | locus YOR080W, strain dia2, hits give low values 1.01 | locus YOR083W, strain WHI5 (second series), hits give low values 1 | locus YOR083W, strain WHI5, hits give low values 0.994 | locus YOR106W, strain vam3, hits give low values 1.04 | locus YOR136W, strain idh2, hits give low values 1.03 | locus YOR144C, strain elg1, hits give low values 1.02 | locus YOR184W, strain ser1, hits give low values 1.02 | locus YOR231W, strain MKK1, hits give low values 1.02 | locus YOR265W, strain rbl2, hits give low values 1.01 | locus YOR270C, strain vph1, hits give low values 1.03 | locus YOR290C, strain snf2, hits give low values 0.97 | locus YOR316C, strain cot1, hits give low values 1.02 | locus YPL051W, strain arl3, hits give low values 1.02 | locus YPL055C, strain LGE1, hits give low values 1.01 | locus YPL078C, strain atp4, hits give low values 1.05 | locus YPL106C, strain sse1, hits give low values 0.986 | locus YPL240C, strain hsp82, hits give low values 1.01 | locus YPL241C, strain CIN2, hits give low values 1 | locus YPL256C, strain CLN2, hits give low values 1.02 | locus YPR119W, strain clb2, hits give low values 1.02 | locus YPR141C, strain kar3, hits give low values 1.03 | locus YPR163C, strain tif3, hits give low values 1.02 | locus YPR167C, strain met16, hits give low values 1.03 | strain wtn01, hits give low values 1.01
